Only some compounds are listed: those with a hit (about 12% of all), similar ones and a draw of the others.
Gal4-VP16 FLuc = VP16 counterscreen qHTS for inhibitors of ROR gamma transcriptional activity | Drosophila S2 Gal4-VP16 UAS-luciferase, luminescence, 20 h | Potency, µM (top dose mostly 53.6 µM), actives largely listed as inhibitors | 3.5% of 310,000 active | AID 2546, 2010;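 further: Gal4-VP16 expression switched on by copper sulfate through the metallothionein promoter; nearly all actives have a fitted effect of over 50% in size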
RORg inh = qHTS for inhibitors of ROR gamma transcriptional activity; 5.4% of 310,000 active; AID 2551, 2010; Drosophila S2 Gal4-RORgamma UAS-luciferase reporter, 20 h; Potency, µM (titrated, usually from 53.6 µM), hits mostly inhibitors; further: nearly all actives have a fitted effect of over 60% in size
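Schneider cells (Drosophila), stable Gal4 DBD–ROR gamma + UAS-luc; 1 hr cmpd preincubation; Cu2+ induction 700 uM final; 20 hr ambient; luminescence.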
ALDH1A1 block = qHTS Assay for Inhibitors of Aldehyde Dehydrogenase 1 (ALDH1A1) | Potency, µM (titrated, usually from 75.3 µM), most hits filed as inhibitors | Purified ALDH1A1, NADH fluorescence, propionaldehyde substrate | AID 1030, 2008 | 7.3% of 220,000 active; active means well fitted inhibition curve with a large enough effect, not every such curve was filed as active; inconclusive means small, poorly fitted or top-dose-only effect, or another doubt; inactive means no such curve, though single readings can be large or run the other way
Target sequence (P00352 whole entry, looked up): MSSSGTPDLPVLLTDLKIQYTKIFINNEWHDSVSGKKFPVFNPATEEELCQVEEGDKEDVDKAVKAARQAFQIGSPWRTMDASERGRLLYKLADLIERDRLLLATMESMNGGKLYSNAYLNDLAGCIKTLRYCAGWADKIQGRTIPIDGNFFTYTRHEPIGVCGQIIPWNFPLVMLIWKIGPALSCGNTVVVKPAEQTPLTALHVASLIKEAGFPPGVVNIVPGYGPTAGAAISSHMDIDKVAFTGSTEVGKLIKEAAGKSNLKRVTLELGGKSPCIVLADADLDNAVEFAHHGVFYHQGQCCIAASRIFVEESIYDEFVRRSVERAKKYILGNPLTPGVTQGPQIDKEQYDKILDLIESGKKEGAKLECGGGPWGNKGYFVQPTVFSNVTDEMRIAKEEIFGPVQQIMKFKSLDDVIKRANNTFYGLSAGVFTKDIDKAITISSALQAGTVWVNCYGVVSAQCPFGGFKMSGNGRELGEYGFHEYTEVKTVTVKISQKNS
PLK1 PBD inh = qHTS for Inhibitors of PLK1-PDB (polo-like kinase 1 - polo-box domain): Primary Screen; Serine/threonine-protein kinase PLK1 (Homo sapiens), P53350; Plk1 PBD binding of FITC phosphopeptide, fluorescence polarization; Potency, µM, hits mostly inhibitors; 2.8% of 360,000 active; further: series mostly up to about 57 µM; nearly all actives have a fitted effect of over 65% in size
Sfp PPTase inh = qHTS Assay for Inhibitors of Bacillus subtilis Sfp phosphopantetheinyl transferase (PPTase); 4'-phosphopantetheinyl transferase ffp (Bacillus subtilis), Q9F4F7; Biochemical Sfp PPTase activity, qHTS; Potency, µM, most hits filed as inhibitors; 3.5% of 310,000 active; AID 1490, 2009;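 further: the enzyme is Sfp with the accession as filed and its product quenches rhodamine fluorescence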
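Fluorescence-quenching assay: 15 nM Sfp-PPTase preincubated 15 min at room temperature with compound, then 5 uM rhodamine-CoA and 12.5 uM BHQ-2-labelled YbbR peptide added. Fluorescence (ex 525/em 598 nm) read at start and after 30 min; difference gives rate.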
Of the large screens only hits and unclear results are named; the others gave an inactive call; ! = not confirmed by another sample. Unless noted, the call rests on the fitted dose curve; in most records, active means well fitted curve in the direction sought with a large enough effect; inconclusive means small, poorly fitted or top-dose-only effect, or another doubt; inactive means no such curve, though single readings can be large; an effect the other way counts as inactive or inconclusive.

COC(=O)CSc1n[nH]c(=S)s1	ALDH1A1 block 11µM, PLK1 PBD inh 19µM, Sfp PPTase inh inconclusive
O=C(c1cc2ccccn2n1)N1CCN(Cc2ccccc2)CC1	RORg inh inconclusive, ALDH1A1 block inconclusive
Cn1c(O)c(C2=NN(C(=O)CCl)C(c3ccccc3)C2)c(=O)n(C)c1=O (stereo not drawn)	Gal4-VP16 FLuc 18µM, RORg inh inconclusive (no result: ALDH1A1 block)
O=C1C=CC(=O)C(Cl)=C1	Gal4-VP16 FLuc inconclusive, RORg inh 11µM, ALDH1A1 block 1.8µM, Sfp PPTase inh 4µM (no result: PLK1 PBD inh)
Cc1ccccc1-n1c(O)c(/C=N/NC(=O)c2ccccc2O)c(=O)[nH]c1=S	RORg inh inconclusive, PLK1 PBD inh 4.2µM (no result: ALDH1A1 block)
COc1ccc(CCn2c(NN=C3CCCCC3)nc3c2c(=O)[nH]c(=O)n3C)cc1	PLK1 PBD inh inconclusive, Sfp PPTase inh inconclusive (no result: ALDH1A1 block)
COCCn1c(SCc2ccccc2Cl)nc2c1c(=O)[nH]c(=O)n2C	ALDH1A1 block 14µM, PLK1 PBD inh inconclusive
O=C(O)[C@H]1[O][Sb][O][C@@H](C(=O)O)C1O (stereo partly drawn)	none (no result: Gal4-VP16 FLuc, RORg inh, PLK1 PBD inh, Sfp PPTase inh)
O=C(CCl)c1ccccc1	Gal4-VP16 FLuc inconclusive, RORg inh inconclusive, ALDH1A1 block 0.0794µM (no result: PLK1 PBD inh, Sfp PPTase inh)
C=C(C)[C@H]1Cc2c(ccc3c2O[C@@H]2COc4cc(OC)c(OC)cc4[C@@H]2C3=O)O1	Gal4-VP16 FLuc inconclusive, RORg inh inconclusive (no result: PLK1 PBD inh)
COC(=O)CC1=C(C(=O)OC)C2(C(=O)Nc3c(C)cccc32)C(C#N)=C(N)O1 (stereo not drawn)	Gal4-VP16 FLuc inconclusive, ALDH1A1 block 10µM
C=C1C(=O)OC2CC(C)C3C=CC(=O)C3(C)C(O)C12 (stereo not drawn)	none (no result: Gal4-VP16 FLuc, RORg inh, ALDH1A1 block, Sfp PPTase inh)
CCC(=NCc1cccnc1)c1c(O)n(C2CCCCC2)c(=O)[nH]c1=O	ALDH1A1 block inconclusive
CCCCOC(=O)CCN1C(=O)/C(=C2\SC(=S)N(CCC(=O)OCCCC)C2=O)SC1=S	ALDH1A1 block 14µM
CC[C@@H](CO)NC(=O)[C@@H]1C=C2c3cccc4c3c(cn4C)C[C@H]2N(C)C1	Gal4-VP16 FLuc inconclusive, RORg inh 17.8µM!, ALDH1A1 block 3.16µM
Oc1c(Cl)cccc1Cc1cc(Cl)cc(Cl)c1O	PLK1 PBD inh 26.7µM (no result: Gal4-VP16 FLuc, RORg inh, ALDH1A1 block, Sfp PPTase inh)
C=C1C(=O)OC2C1CCC(C)C1(O)C=CC(=O)C21C (stereo not drawn)	none (no result: Gal4-VP16 FLuc, RORg inh, ALDH1A1 block, Sfp PPTase inh)
CCCCCCCCCCOC(=O)CCN1CC1	none (no result: Gal4-VP16 FLuc, RORg inh, ALDH1A1 block, Sfp PPTase inh)
C[n+]1c2cc(N)ccc2cc2ccc(N)cc21	Gal4-VP16 FLuc 7.08µM, RORg inh inconclusive, PLK1 PBD inh 0.67µM
Nc1ccc2ccccc2c1	ALDH1A1 block inconclusive (no result: Sfp PPTase inh)
CCC(C)N1C(=O)/C(=C\c2cc3c4c(c2)CCCN4CCC3)C(=O)NC1=S (stereo not drawn)	ALDH1A1 block 0.32µM, PLK1 PBD inh 0.95µM, Sfp PPTase inh inconclusive
CC(=O)OCC(N)C(=O)c1ccccc1 (stereo not drawn)	none (no result: PLK1 PBD inh)
OC(c1cccc(Cl)c1)(c1cccc(Cl)c1)C1CN2CCC1CC2 (stereo not drawn)	Gal4-VP16 FLuc 11µM, RORg inh 6.3µM
CCC(=O)N1N=C(c2c(O)n(C)c(=O)n(C)c2=O)CC1c1ccccc1 (stereo not drawn)	RORg inh 11µM (no result: ALDH1A1 block)
O=C(O)CSCC(=O)N(Cc1ccccc1)c1nc(-c2ccccc2)c(-c2ccccc2)s1	PLK1 PBD inh 29.9µM (no result: ALDH1A1 block)
C=C1C(=O)O[C@@H]2C[C@@H](C)[C@@H]3C4OC4C(=O)[C@@]3(C)[C@@H](O)[C@H]12 (stereo partly drawn)	Gal4-VP16 FLuc 3.98µM, RORg inh 2.82µM (no result: ALDH1A1 block)
COc1ccc(C(CNC(=O)Cc2ccc(Cl)c(Cl)c2)N2CCCCC2)cc1 (stereo not drawn)	none (no result: ALDH1A1 block)
COc1ccc(OCc2n[nH]c(=S)n2Cc2ccco2)cc1	Gal4-VP16 FLuc inconclusive, RORg inh 5.62µM, ALDH1A1 block inconclusive, PLK1 PBD inh 26.7µM
Cc1ncc2n1-c1ccc(Cl)cc1C(c1ccccc1F)=NC2O (stereo not drawn)	none (no result: ALDH1A1 block, PLK1 PBD inh)
NNC(=O)c1nn(-c2ccccc2)cc1O	ALDH1A1 block inconclusive (no result: PLK1 PBD inh)
CC(c1nc2ccccc2c(=O)[nH]1)N(C)CCOc1ccc(Cl)cc1 (stereo not drawn)	Gal4-VP16 FLuc inconclusive, RORg inh 7.08µM (no result: ALDH1A1 block)
COc1ccc(OC)c([C@H](O)[C@H](C)N)c1	none (no result: PLK1 PBD inh)
C=C(C)C1Cc2c(ccc3c2OC2COc4cc(OC)c(OC)cc4C2C3=O)O1 (stereo not drawn)	Gal4-VP16 FLuc inconclusive, RORg inh 0.035µM, ALDH1A1 block inconclusive, Sfp PPTase inh inconclusive (no result: PLK1 PBD inh)
COC(=O)C[C@](O)(CCCC(C)(C)O)C(=O)O[C@@H]1C(OC)=C[C@]23CCCN2CCc2cc4c(cc2[C@H]13)OCO4	Gal4-VP16 FLuc inconclusive, RORg inh inconclusive (no result: PLK1 PBD inh)
COC(=O)C1=C(C)OC(N)=C(C#N)C12C(=O)Nc1ccccc12 (stereo not drawn)	Sfp PPTase inh inconclusive
O=C1CN(C(=O)COC(=O)Cc2ccccc2)c2ccccc2N1	PLK1 PBD inh 29.9µM
CC1OC(=O)C(C(C)C)NC(=O)C(C(C)C)OC(=O)C(C(C)C)NC(=O)C(C)OC(=O)C(C(C)C)NC(=O)C(C(C)C)OC(=O)C(C(C)C)NC(=O)C(C)OC(=O)C(C(C)C)NC(=O)C(C(C)C)OC(=O)C(C(C)C)NC1=O (stereo not drawn)	Gal4-VP16 FLuc 0.56µM, RORg inh 0.25µM (no result: PLK1 PBD inh)
C=CCNC(=S)Nc1ccc(OC(=O)Nc2ccc(Cl)c(Cl)c2)cc1	PLK1 PBD inh 9.5µM (no result: ALDH1A1 block)
CC(C)C(C)/C=C/C(C)C1CCC2C3=CC=C4CC(O)CCC4(C)C3CCC21C (stereo not drawn)	ALDH1A1 block inconclusive (no result: PLK1 PBD inh)
COc1c(C)cc(C(=O)C2CCCN(Cc3ccccn3)C2)cc1C (stereo not drawn)	Gal4-VP16 FLuc 10µM, RORg inh 2µM, ALDH1A1 block 32µM
COc1ccc(C(CNC(=O)Cc2ccc(Cl)c(Cl)c2)N(C)C)cc1 (stereo not drawn)	none
CCCCn1c(O)c(C(CC)=Nc2ccc(C(=O)O)cc2)c(=O)[nH]c1=O	none
C[C@@H]1CC[C@H]2[C@H](C)[C@H]3CC[C@@]4(O)[C@@H]5CC(=O)[C@H]6CC(=O)CC[C@]6(C)[C@H]5C[C@H]4[C@@H]3CN2C1	none (no result: ALDH1A1 block, PLK1 PBD inh)
CCN1C[C@]2(COC(=O)c3ccccc3N3C(=O)CC(C)C3=O)CC[C@H](OC)[C@@]34C5C[C@@H]6[C@@H](OC)C[C@@](O)(C5[C@H]6OC)[C@](O)([C@@H](OC)C23)[C@@H]14 (stereo partly drawn)	none (no result: Gal4-VP16 FLuc, RORg inh, PLK1 PBD inh)
CC/C=C\C/C=C\C/C=C\C/C=C\C/C=C\CCCC(=O)NCCCC(=O)O	none (no result: PLK1 PBD inh)
CCOc1cncc(/C=C/CCNC)c1	none (no result: ALDH1A1 block, PLK1 PBD inh)
C[C@@]12CC[C@H](O[C@@H]3O[C@H](CO)[C@@H](O)[C@H](O)[C@@H]3O)C[C@@H]1CC[C@H]1[C@H]2CC[C@@]2(C)[C@@H](C3=CCOC3=O)CC[C@]12O	none (no result: Gal4-VP16 FLuc, RORg inh, PLK1 PBD inh, Sfp PPTase inh)

Source: PubChem (National Center for Advancing Translational Sciences (NCATS))
